High-throughput results: PubChem BioAssay, Paczesny and Yang Labs, IUPUI and University of Michigan
ST2 inh = inhibitors of human ST2 (IL1RL1) binding to IL-33; AlphaLISA ST2-Fc/biotin-IL-33 interaction, 1 h; hit rate 2.3% among 78,000; inhibition, % for hits at 17 µM; in the data active = inhibition above about 30%
Target sequence (Q01638 whole entry, looked up): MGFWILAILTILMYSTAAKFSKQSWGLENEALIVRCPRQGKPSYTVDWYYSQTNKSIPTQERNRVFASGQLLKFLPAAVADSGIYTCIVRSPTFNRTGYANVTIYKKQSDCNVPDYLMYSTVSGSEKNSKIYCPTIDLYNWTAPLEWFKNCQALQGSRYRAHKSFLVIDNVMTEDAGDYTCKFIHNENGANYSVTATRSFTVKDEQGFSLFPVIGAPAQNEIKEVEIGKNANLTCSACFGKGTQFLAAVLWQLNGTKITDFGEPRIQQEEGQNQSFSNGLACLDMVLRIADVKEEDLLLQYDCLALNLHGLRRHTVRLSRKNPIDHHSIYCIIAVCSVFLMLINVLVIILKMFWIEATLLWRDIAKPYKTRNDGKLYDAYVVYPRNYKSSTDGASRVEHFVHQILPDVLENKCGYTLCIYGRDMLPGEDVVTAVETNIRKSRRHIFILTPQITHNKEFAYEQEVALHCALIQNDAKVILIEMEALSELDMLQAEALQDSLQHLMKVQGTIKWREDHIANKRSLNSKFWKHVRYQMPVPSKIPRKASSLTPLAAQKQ
The depositor's hits bear a star; i = inactive; ! = not active in a repeat. The entries come from a sample that favours hits as a whole.

SMILES | ST2 inh
N#Cc1cc2[nH]c3ccccc3c2n(-c2ccc([N+](=O)[O-])cc2)c1=N | 34%*!
O=S(=O)(Nc1ccccn1)c1ccc(Br)cc1 | i
COc1ccc(CN2C[C@H](O)C[C@H]2c2nc(-c3ccncc3)no2)cc1 | i
COc1cc(C(C[N+](=O)[O-])c2c(C)[nH]c3ccccc23)ccc1O (stereo not drawn) | i
O=C1CC(c2ccccc2)=Nc2ccccc2N1 | i
Cc1ccc2oc(=O)c(-c3nc4ccccc4s3)cc2c1 | 36%*
O=C(NC1CC(=O)N(c2ccccc2)C1)c1ccc(Br)o1 (stereo not drawn) | i
O=C1CCC(C(=O)NC2CCCN(CC3CCCCC3)C2)=NN1 (stereo not drawn) | i
CC1(O)N(Cc2ccco2)C(=O)OC12CCCCC2 (stereo not drawn) | i
CN(C)c1ccc(C(=O)N[C@H]2C[C@@H](c3nc(-c4ccccn4)no3)N(C)C2)cc1 | i
CC1Cc2ccccc2N1C(=O)C1CCCN1S(=O)(=O)c1cccc2nsnc12 (stereo not drawn) | i
Cc1cc(C(=O)N2CCC3(CCCN(CCCc4ccccc4)C3=O)C2)n[nH]1 (stereo not drawn) | i
Cc1ccc(Nc2cc(C)nc(N3CCN(S(=O)(=O)c4cc(C(C)C)ccc4C)CC3)n2)cc1 | 30%*
CCN(CC)CCNC(=O)c1ccc(N=Cc2cc(Cl)cc(Cl)c2O)cc1 | i
O=C(NC(Cc1c[nH]c2ccccc12)C(=O)O)c1ccccc1 (stereo not drawn) | i
CN(C)c1ccc(CNc2ccc3c(c2)ncn3C)cc1 | 46%*!
O=C(CSc1nc(-c2ccc3c(c2)OCO3)nc2cc(=O)[nH]n12)N1CCc2ccccc2C1 | i
COc1ccc([C@@H]2C(C#N)=C(N)S[C@H]2C(=O)c2ccccc2)cc1 | i
Cc1c(N=Cc2cc([N+](=O)[O-])ccc2N2CCCCCC2)c(=O)n(-c2ccccc2)n1C | 42%*
COc1ccc(S(=O)(=O)Nc2cc(C)cc(C)c2)cc1 | i
COCC(=O)NC[C@@H]1C=C(C)[C@H](CC(=O)O)C[C@H]1C(C)C | 32%*
COc1ccc(CN[C@H]2[C@H](O)[C@@H](N3CCC(Cc4ccccc4)CC3)[C@@H]3OC[C@H]2O3)cc1 | i
Cc1c(Cl)cccc1NC(=O)CN1N=NC2C(=O)N(c3ccc(Cl)cc3)C(=O)C21 (stereo not drawn) | i
Cc1nn(CCNS(=O)(=O)NCc2ccccc2)c(C)c1Cl | i
O=C(NC[C@H]1O[C@@H](CO)[C@@H](O)[C@H]1N1CCN(c2ccc(F)cc2)CC1)c1cccs1 | 74%*
SMILES | ST2 inh
CCOc1ccc(S(=O)(=O)N=C2C=C(Nc3ccccc3)C(=O)c3ccccc32)cc1 | 87%*
O=C(Nc1nc2ccccc2s1)c1ccc(N2C(=O)c3ccccc3C2=O)cc1 | i
O=C(Cc1ccccc1)Nc1cccc(C(=O)O)c1 | i
COCCCn1c(SCC(=O)N2CCC(C)CC2)nc2c(sc3ccccc32)c1=O | i
O=C1OC(c2ccc(Br)cc2)=N/C1=C\c1ccccc1 | i
CCOc1ccc(N2CN=c3s/c(=C/c4cccs4)c(=O)n3C2)cc1 | i
COc1ccc(CNC(=O)c2ncn[nH]2)cc1 | i
Cc1c(Br)c(C(F)(F)F)nn1CC(=O)NC(C)c1ccccc1 (stereo not drawn) | i
O=C1CC(N2CCN(c3ncccn3)CC2)C(=O)N1c1cccc(Cl)c1 (stereo not drawn) | i
CC(C)NC(=O)Cn1c(=O)n(CC2CCC(C(=O)N3CCCC3)CC2)c(=O)c2sccc21 (stereo not drawn) | i
COc1ccc(-c2cc(C(=O)Nc3sc4c(c3C#N)CCC4)no2)cc1 | i
Cc1cccc(C2=N/C(=C\c3ccc(N(C)C)cc3)C(=O)O2)c1 | 39%*
CC1=NOC(C(=O)Nc2ccc(NC(=O)c3coc(C)c3)cc2)C1 (stereo not drawn) | i
Cc1c(NC(=O)C2CC2)cccc1[N+](=O)[O-] | i
COC(=O)[C@@H]1CCCN1Cc1cnc2c(-c3ccccc3)cnn2c1 | i
Nc1cccc2c1C(=O)N(c1ccc(O)cc1)C2=O | i
CC1=C(C(=O)Nc2ccc(C)cc2C)C(c2ccncc2)n2c(nc3ccccc32)N1 (stereo not drawn) | i
CCCC(=O)NC(C)c1nc2ccccc2n1CCC (stereo not drawn) | i
CCOC(=O)c1cccnc1N1CCN(C2CC(C)(C)NC(C)(C)C2)CC1 | i
COC(=O)Cn1cnc2scc(-c3ccc(OC)c(OC)c3)c2c1=O | i
CCn1c(C2CCCN(S(=O)(=O)CCc3ccncc3)C2)nn(C)c1=O (stereo not drawn) | i
O=C(NC1CCCC1)C1c2ccccc2C(=O)N1CCc1ccccc1 (stereo not drawn) | i
Cc1ccc(CN2CC34C=CC(O3)C(C(=O)NCc3cccnc3)C4C2=O)cc1 (stereo not drawn) | i
CCCCOc1ccc(OC(=O)c2ccc(Br)o2)cc1 | i
CC1(c2ccccc2)OC(=O)C(=Cc2ccc(O)cc2)C(=O)O1 (stereo not drawn) | i
SMILES | ST2 inh
Cc1cc(/C=C2\C(=O)NC(=O)N(C)C2=O)c(C)n1-c1ccc(F)c(Cl)c1 | 46%*
Cc1ccc2c(c1)c1c3n2CCN(CCC#N)C3CCC1 (stereo not drawn) | i
O=C(O)C[C@@H]1CCN(C(=O)c2ccco2)C[C@@H]1CCN1CCN(c2ccccc2)CC1 | i
CC(C)[C@H]1NC(=O)[C@@H]2[C@@H](NC(=O)NC3CCCCC3)CCN2C1=O | 43%*
CCOC(=O)c1c[nH]c2cc3c(cc2c1=O)OCCO3 | i
COc1cc(NC(=O)N[C@H]2CO[C@H]3[C@@H]2OC[C@@H]3Nc2nccc(-c3cccs3)n2)cc(OC)c1 | i
Cc1ccc(Oc2ncccc2CNC(=O)Cn2nc(C)c(C)c2C)cn1 | i
CCn1cc(SCC(=O)Nc2ccc3c(c2)OCO3)c2ccccc21 | i
COc1ccc(CNC(=O)C[C@@H]2CCNC[C@@H]2Cc2cc(-c3ccccc3)on2)cc1OC | i
NC(N)=NS(=O)(=O)c1ccc(N=Cc2cc(Br)cc(Br)c2O)cc1 | i
COc1ccc(C2=NN(CN3C(=O)C(=O)c4ccccc43)C(c3ccc(C)cc3)C2)cc1 (stereo not drawn) | 43%*
COc1ccc(-n2nc(C(=O)NCc3ccco3)c3c4ccccc4n(C)c3c2=O)cc1Cl | i
Cn1cc(CC(=O)NCc2cc(-c3ccco3)on2)c2ccccc21 | i
CN1CCc2c(sc3c2C(=O)NC(/C=C\c2ccc(Br)cc2)N3)C1 (stereo not drawn) | i
CN(C)CC1(O)CCCN(C(=O)C2(c3ccc(F)cc3)CC2)CC1 (stereo not drawn) | i
O=C(Nc1ccc(N2CCCC2)cc1)c1cc(I)ccc1Cl | 51%*
Cc1nonc1CC(=O)NC1CC(=O)N(CC2CCCCC2)C1 (stereo not drawn) | i
COc1ccc(CN2CCCN(CC(=O)Nc3cccc(SC)c3)S2(=O)=O)cc1 | i
O=[N+]([O-])c1cccc2c(Br)[nH]nc12 | i
O=[N+]([O-])C([N+](=O)[O-])=S(c1ccccc1)c1ccccc1 | i
O=c1[nH]c(SCc2cccc(F)c2)nc2c1cnn2-c1ccc(F)cc1 | i
Cc1n[nH]c(C)c1S(=O)(=O)N1CCN(c2cccc(Cl)c2)CC1 | i
Cc1ccc(CN(CC(N)=O)S(=O)(=O)c2ccc(C)cc2)cc1 | i
N#C/C(=C\c1cccs1)c1nc(-c2cccs2)cs1 | 64%*
Cc1cc(C)c(CN2C[C@H]3C[C@H](O)[C@@H](O)C[C@H]3C2)c(-n2cccn2)c1 | i
COc1cc(CC(=O)O)c([N+](=O)[O-])cc1OC | i
COc1cccc(/C=C2/SC(=Nc3ccccc3)NC2=O)c1 | i
O=C(Cc1c(C(=O)O)[nH]c2ccc(Cl)cc12)NCCCN1CCN(c2ccccc2F)CC1 | i
CC1CCCC(C)N1CC(=O)N1CCCc2c1c(=O)oc1ccc(OCc3ccccc3)cc21 (stereo not drawn) | i
